Test results from PubChem BioAssay (NCI).
“And” between values parts separate entries of the source, which are not always exact repeats. Equal values may be shown once. About 83,000 compounds went through this panel and 20% of them were active in at least one assay; those are over-represented in the sample as a whole.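 Values shown are percent growth following 48 h exposure of cells in 96-well plates to a single concentration of compound; below 10 was considered active.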 The source made the active and inactive calls.

tested on: HL-60(TB) leukemia; test: NCI-60 one-dose screen, 48 h (100 = growth as untreated, 0 = no growth, -100 = all killed); conditions: 10 µM unless noted

Row | SMILES | growth
1 | Cc1ccc(-c2csc(NC(=O)CN3CCN(c4cc5c(cc4F)c(=O)c(C(=O)O)cn5C4CC4)CC3)n2)cc1 | -56.3% (active)
2 | Fc1ccc(Nc2nc3nonc3nc2Nc2ccc(I)cc2)cc1 | -46.3% (active)
3 | O=C(Nc1nc2ccccc2[nH]1)C(=O)Nc1nc2ccccc2[nH]1 | 99.7% (inactive)
4 | C=COC(=O)CCOCC(CC)CCCC (centres undefined) | 91.8% (inactive)
5 | O=C(Nc1cccc(Cl)c1)c1cc2ccccc2cc1O | 5.85% (active) and -13.6% (active)
6 | CC1(C)OC2C(CO[Si](C)(C)C(C)(C)C)OC(n3c(I)c(C#C[Si](C)(C)C)c(=O)[nH]c3=O)C2O1 (centres undefined) | 69.5% (inactive)
7 | COc1ccc(-c2nnc(SCC(=O)c3ccc(Cl)cc3)o2)cc1 | 108% (inactive)
8 | CCN1C(=O)/C(=C/N2N=C(c3ccc(Cl)cc3)CC2c2ccc(OC)cc2)SC1=S (centres undefined) | 67.1% (inactive)
9 | CC(=O)NCC(=O)c1ccc([N+](=O)[O-])cc1 | 103% (inactive)
10 | CC1(C)CC2=C3C=C[C@@H]4[C@@]5(C)CCC(=O)C(C)(C)[C@@H]5CC[C@@]4(C)[C@]3(C)CC[C@@]2(C(=O)O)CC1=O | 66.8% (inactive)
11 | O=C(Nc1ccc2ncnc(Nc3ccc(F)c(Cl)c3)c2c1)c1ccccc1 | 82.2% (inactive)
12 | CN(C)CCn1c(=O)c2c3cc4c(cc3n(CCN(C)C)c2c2ccc(Cl)cc21)OCO4 | 19.5% (inactive)
13 | CCCCCc1cc[n+](CC(=O)c2ccccc2)cc1 | 91% (inactive) and 99.9% (inactive)
14 | CSc1nc2sc3c(c2c(=O)n1-c1ccc([N+](=O)[O-])cc1)CCCCC3 | 97.7% (inactive)
